The list is not random: actives were taken first. Their share in the collection is about 21%.
DT40 TDP1 CPT: growth inhibition of DT40 Tdp1-/-;hTDP1 cells with camptothecin (screen for TDP1 inhibitors) | chicken DT40 Tdp1-/-;hTDP1 cells + 20 nM CPT, ATP luminescence, 48 h | Potency, µM (titrated, usually from 46.2 µM), for the others: at the top dose activity change, negative = growth inhibition, most hits filed as inhibitors | hit rate 12% among 420,000 | AID 686979; also: potency is read from the fitted curve at half-maximal effect; nearly all actives have a fitted effect of over 55% in size
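Cell growth measured by CellTiter-Glo luminescence after a minimum 48 h, 37 C compound exposure with 20 nM CPT in Tdp1-knockout DT40 cells stably expressing hTDP1, seeded 400/well; qHTS titration format.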
DT40 TDP1 no CPT: qHTS for Inhibitors of human tyrosyl-DNA phosphodiesterase 1 (TDP1): qHTS in cells in absence of CPT. hit rate 15% among 420,000. Potency, µM (titrated, usually from 46.2 µM), without a hit: at the highest dose activity change, negative = growth inhibition, usual class: inhibitors. AID 686978, 2013. DT40 Tdp1-/- hTDP1 cells, no CPT, ATP luminescence, 48 h; also: potency is read from the fitted curve at half-maximal effect; nearly all actives have a fitted effect of over 55% in size
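Compound effects on proliferation are scored in DT40 Tdp1-/-;hTDP1 cells in the absence of CPT. ATP levels (CellTiter-Glo luminescence) are recorded after a ≥48 hr, 37 °C incubation.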
Gal4-VP16 FLuc: inhibits Gal4-VP16 luciferase reporter, ROR gamma counter-screen | Drosophila S2 Gal4-VP16 UAS-luciferase, luminescence, 20 h | hit rate 3.5% among 310,000 | Potency, µM (titrated, usually from 53.6 µM), for inactives: at the top dose activity, negative = inhibition, actives largely listed as inhibitors;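 also: Gal4-VP16 expression switched on by copper sulfate through the metallothionein promoter; potency is read from the fitted curve at half-maximal effect; nearly all actives have a fitted effect of over 50% in size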
RORgamma inh: ROR gamma (mouse) transcription inhibition. P51450. Drosophila S2 Gal4-RORgamma UAS-luciferase reporter, 20 h. Potency, µM (series often up to 53.6 µM), for the others: at the highest dose activity change, negative = inhibition, most hits filed as inhibitors. hit rate 5.4% among 310,000. AID 2551; also: potency is read from the fitted curve at half-maximal effect; nearly all actives have a fitted effect of over 60% in size
Target sequence (P51450 whole entry, looked up, the tested form may be a part): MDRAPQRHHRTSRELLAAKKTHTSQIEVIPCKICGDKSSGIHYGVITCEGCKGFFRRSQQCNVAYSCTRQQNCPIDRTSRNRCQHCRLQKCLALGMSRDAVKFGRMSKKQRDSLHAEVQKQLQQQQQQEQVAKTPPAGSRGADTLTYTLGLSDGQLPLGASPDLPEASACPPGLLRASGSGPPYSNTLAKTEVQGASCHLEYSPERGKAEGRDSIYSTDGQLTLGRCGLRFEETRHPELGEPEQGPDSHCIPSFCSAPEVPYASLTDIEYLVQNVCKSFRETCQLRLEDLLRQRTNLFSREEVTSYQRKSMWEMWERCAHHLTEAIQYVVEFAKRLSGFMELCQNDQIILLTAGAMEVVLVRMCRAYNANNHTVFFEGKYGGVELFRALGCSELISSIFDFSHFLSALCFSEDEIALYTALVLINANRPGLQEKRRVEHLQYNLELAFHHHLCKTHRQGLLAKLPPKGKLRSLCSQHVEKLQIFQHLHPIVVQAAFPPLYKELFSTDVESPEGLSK
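Compounds are pin-transferred onto Drosophila Schneider cells expressing a copper-inducible Gal4–ROR gamma transactivation domain fusion. After 1 hr, copper sulfate is added to 700 uM final; luciferase is read 20 hr later.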
ELG1 repair inh: inhibitors of ELG1-dependent DNA repair in HEK293T cells. hit rate 2.3% among 330,000. Potency, µM (titrated, usually from 46.1 µM), inactives show at the highest dose activity change, negative = inhibition, usual class: inhibitors. HEK293T ELG1-luciferase reporter, luminescence, 16 h; DNA damage induced by 5-fluorouridine; also: potency is read from the fitted curve at half-maximal effect; nearly all actives have a fitted effect of over 55% in size
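HEK293T cells expressing luciferase-tagged ELG1 (2,000/well) received 5-Fluorouridine plus compound or DMSO for 16 hr at 37 °C. Luciferase was read by ONE-Glo luminescence after 30 min at room temperature.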
IL-1B inflam inh: inhibitors of inflammasome signaling (IL-1 beta secretion); activity change, % at 57.5 µM; hit rate 4.7% among 360,000; THP-1 LPS/ATP IL-1B secretion, AlphaLISA, 16 h; active compounds read low; in the data active = activity change below about -50%; inconclusive = mostly about -30% to -49%
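Secreted IL-1B measured by AlphaLISA bead assay after 16 h compound exposure of THP-1 cells; compounds (final up to 57.5 uM) added 1 h before LPS (250 ng/mL) and ATP (1.25 mM) stimulation; lower signal means less secretion.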
Numbers without * were called inactive; u = inconclusive; x = no result given; [ ] = dose if it differs, or a comment. Unless noted, calls follow the shape of the dose curve; as a rule, active = well fitted curve in the direction sought with a large enough effect; inconclusive = small, poorly fitted or top-dose-only effect, or another doubt; inactive = no such curve, though single readings can be large; an effect the other way counts as inactive or inconclusive. % is scaled to controls: 0 for no effect and ±100 for the full control effect.

SMILES	DT40 TDP1 CPT	DT40 TDP1 no CPT	Gal4-VP16 FLuc	RORgamma inh	ELG1 repair inh	IL-1B inflam inh
Cc1ccc2c(c1)nnn2C1CCN(S(=O)(=O)c2cccc(S(=O)(=O)N(C)C)c2)CC1	18µM*	15µM*	-11%	26%	21µM*	-17
O=C(N[C@@H](Cc1ccccc1)C(=O)N1CCC2(CC1)NCCc1[nH]cnc12)c1cccc(Br)c1	10µM*	6.5µM*	-11%	5%	-10%	u
C=CCn1cc(C(=O)NCc2ccco2)c(=O)c2cc(S(=O)(=O)N3CCCCCC3)ccc21	21µM*	u	-4%	u	6.5µM*	u
CC(=O)Oc1ccc(/C=C2\C=C(c3ccc(C)cc3)OC2=O)cc1	2%	-5%	u	0.45µM*	18%	10
COc1ccc(C2=CC(=O)CC(c3ccc(F)cc3)C2)cn1 (stereo unspecified)	15µM*	u	x	x	x	-16
CCNC(=S)NN=C1CCC(C(C)(C)C)CC1 (stereo unspecified)	u	18µM*	3%	8.9µM*	5%	-19
CC(C)(C)OC(=O)N1CCCC(C(=O)Nc2cccc(C(=O)N3CCCCC3)c2)C1 (stereo unspecified)	-17%	-24%	x	x	x	-22
CCN(CC)CCOc1ccc2c(c1)C(=O)c1cc(OCCN(CC)CC)ccc1-2	15µM*	10µM*	-6%	-1%	x	x
NCCCNc1ccc(Br)cn1	2%	u	x	x	x	x
CN(C(=O)c1ccc(NC(=O)Cc2ccc(NC(=O)C3CCN(C(=O)c4ccccc4)CC3)cc2)cc1)C1CCCC1	u	u	x	x	x	4
CCOC(=O)c1sc2nc(C)nc(NCc3ccc(F)cc3)c2c1C	26µM*	26µM*	0%	63%	7.3µM*	u
CCOC(=O)c1ccc(NC(=O)c2csnn2)cc1	-3%	-30%	x	x	x	x
CCOc1ccccc1-c1nnc2n1N=C(c1ccccc1OC)CS2	x	x	-3%	u	x	x
CCNc1nc(C#N)nc(Nc2ccccc2)n1	u	11µM*	x	x	x	x
COc1cccc(-n2c(SCC(N)=O)nc3c(oc4ccccc43)c2=O)c1	u	-27%	x	x	x	x
C/C(=N\NC(=O)c1nnn(-c2nonc2N)c1-c1ccccc1)c1ccccc1O	2.3µM*	1.5µM*	6.3µM*	1.8µM*	1.8µM*	142
O=S(=O)(NC1CCN(Cc2ccccc2)CC1)c1cccc2cccnc12	u	18µM*	-2%	-42%	-3%	-2
CCOC(=O)C1CCCN(C(=O)c2nn(-c3ccc(OC)cc3)c(=O)c3c2c2ccccc2n3C)C1 (stereo unspecified)	-28%	u	x	x	x	x
O=C(Nc1nc(-c2ccccn2)cs1)c1ccccc1-n1cnnn1	2.6µM*	u	-14%	5µM*	2.6µM*	185
CCCCn1c2c(c(=N)c3ccccc31)CCC2	u	u	3%	0%	1.6µM*	-2
O=C(C1CCCCN1S(=O)(=O)c1ccccc1)N1CCN(C(c2ccccc2)c2ccccc2)CC1 (stereo unspecified)	23µM*	21µM*	9%	-15%	-13%	12
OCCN(CCO)c1ncnc2c1cnn2-c1ccc(F)cc1	0%	-3%	x	x	x	x
O=C(c1cnn(-c2nccc(-c3ccco3)n2)c1C1CC1)N1CCCCC1c1cccnc1 (stereo unspecified)	14%[9.04 µM]	-8%	x	x	x	x
COc1ccccc1[N+](=O)[O-]	-11%	9%	10%	-14%	5%	-1
COc1ccc(NC(=O)C2CCN(S(=O)(=O)c3cc(-c4noc(C)n4)ccc3C)CC2)cc1	-27%	u	x	x	x	x
SMILES	DT40 TDP1 CPT	DT40 TDP1 no CPT	Gal4-VP16 FLuc	RORgamma inh	ELG1 repair inh	IL-1B inflam inh
O=C(CNCc1ccccc1)Nc1ccc(Oc2ccccc2)cc1	14%	u	-8%	33%	4%	-58*
O=C(O)c1cccc(NC(CNS(=O)(=O)c2ccc(Cl)cc2)c2ccccc2)c1 (stereo unspecified)	0%	4%	1%	u	20%	23
CCCN(Cc1nnc(-c2ccccc2Cl)o1)C(=O)COc1ccc(Cl)cc1	u	u	x	x	-12%	-10
O=C(NC(NCc1cccnc1)C(Cl)(Cl)Cl)c1cccc2ccccc12 (stereo unspecified)	u	15µM*	5%	7%	u	16
Cc1cc(C)nc(-n2nc(C)c3c(C)c(C)c(C)nc32)n1	x	x	-6%	10µM*	-11%	x
COC(=O)c1ccc(NC(=O)Nc2ccc([N+](=O)[O-])cc2)cc1	2.6µM*	2.3µM*	-28%	u	u	u
CC(C)N1CC(C(=O)Nc2cc(Cl)cc(Cl)c2)CC1=O (stereo unspecified)	-4%	-21%	-5%	-13%	-21%	0
COCCCNC(=O)C1CCC(Cn2c(=O)c3sccc3n(Cc3ccc(F)cc3)c2=O)CC1 (stereo unspecified)	-29%	-24%	x	x	x	x
CCOC(=O)N1CCN(Cc2cc(=O)oc3ccc4ccccc4c23)CC1	23µM*	u	-9%	u	u	-2
Oc1cccc(/C=N/Nc2cc(N3CCCC3)nc(N3CCCC3)n2)c1	u	u	-15%	21%	26µM*	-102*
S=C(NCCc1ccccc1)Nc1ccc(N2CCCCC2)cc1	u	u	u	7.9µM*	13%	105
CCCS(=O)(=O)NC(=O)C1(C)CCCN(C(=O)c2ccc(OC)cc2)C1 (stereo unspecified)	-4%	9%	x	x	x	38
O=C1CC(N(CCc2ccccc2)C(=S)Nc2ccccc2)C(=O)N1c1ccc(Br)cc1 (stereo unspecified)	16µM*	18µM*	u	-8%	2%	-12
O=C(O)CCN1C(=O)/C(=C2\C(=O)N(Cc3ccc(F)cc3)c3ccccc32)SC1=S	16µM*	15µM*	2%	-18%	u	9
CCc1ccc(S(=O)(=O)/N=C2\C=C(Nc3cccc(C(=O)O)c3)C(=O)c3ccccc32)cc1	18µM*	16µM*	u	11µM*	u	-101*
CCCCCCCCn1cnc2c(N)c(C)c(C)cc21	u	u	u	10µM*	10%	-12
CC1=C(C(=O)Nc2ccc(F)cc2)C(c2ccc(N(C)C)cc2)NC(=O)N1 (stereo unspecified)	2%	-13%	x	x	x	x
C=CCn1cnc2c(c1=O)c1nc3ccccc3nc1n2/N=C/c1ccccn1	16µM*	21µM*	-25%	1%[10 µM]	12µM*	-65*
COC(=O)[C@@]12C[C@@H](CC(=O)NCc3ccc(OC)c(OC)c3)C(=O)N(Cc3cccc4ccccc34)C1=CCC(C)(C)C2	u	u	x	x	x	-22

Assay outcomes as filed in PubChem BioAssay.
